# Results filed as inconclusive are left out. Where a call stands in place of a potency, no number is given. Active and inactive are the calls of the source. The call rests on the fitted dose curve.
# Columns and labels:
# [1] = target: Acetylcholinesterase (Homo sapiens) (UniProt P22303); assay: Acetylcholinesterase (AChE) small molecule antagonists: colormetric cell-based qHTS assay (AID 1347395); conditions: SH-SY5Y cells AChE activity, colorimetric (Ellman); series mostly up to 115 µM; further: nearly all actives have a fitted effect of over 30% in size; further: potency means the concentration at half of the fitted maximal effect
# Outline: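 Colorimetric readout: DTNB quantifies thiocholine from acetylthiocholine hydrolysed by endogenous AChE of SH-SY5Y cells (2,000/well, plated overnight). Compound pretreatment 30 min, substrate incubation 90 min, both 37 C.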
# [2] = target: Acetylcholinesterase (Homo sapiens) (UniProt P22303); assay: Acetylcholinesterase (AChE) small molecule antagonists: enzyme-based qHTS assay (AID 1347397); conditions: Potency: AChE enzyme activity inhibition; outcome: AChE enzyme activity inhibition; series mostly up to 115 µM; further: nearly all actives have a fitted effect of over 55% in size; further: potency means the concentration at half of the fitted maximal effect
# Outline: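 Tox21 library chemicals are tested in qHTS format against recombinant human AChE. The enzyme, dispensed at 50 mU/mL, sits with compound for 30 min at room temperature. A DTNB–acetylthiocholine cocktail follows, and colour is read after 10 min.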
# [3] = target: Acetylcholinesterase (Homo sapiens) (UniProt P22303); assay: Acetylcholinesterase (AChE) small molecule antagonists: fluorescence cell-based qHTS assay (AID 1347398); conditions: SH-SY5Y cells; Potency: AChE activity; outcome: AChE activity; series mostly up to 115 µM; further: nearly all actives have a fitted effect of over 50% in size; further: potency means the concentration at half of the fitted maximal effect
# Outline: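 Cellular AChE inhibition: SH-SY5Y cells treated with test chemical for 30 min at 37 C, then acetylthiocholine hydrolysis followed over 40 min at room temperature via thiocholine-reactive Thiolite Green fluorescence (490/520 nm).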
# [4] = target: Acetylcholinesterase (Homo sapiens) (UniProt P22303); assay: Acetylcholinesterase (AChE) small molecule antagonists: enzyme-based qHTS assay with human liver microsomes (AID 1347399); conditions: Potency: qHTS inhibition; outcome: qHTS inhibition; series mostly up to 115 µM; further: nearly all actives have a fitted effect of over 60% in size
# Outline: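 Recombinant human AChE (50 mU/mL in the enzyme mix) and human liver microsomes (0.25 mg/mL final) were preincubated with compound and NADPH (0.25 mg/mL final) for 30 min at 37 C. Acetylthiocholine/DTNB was then added; thiocholine was read colorimetrically after 10 min at room temperature.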
# Chain of Acetylcholinesterase (Homo sapiens) (P22303 whole entry, looked up): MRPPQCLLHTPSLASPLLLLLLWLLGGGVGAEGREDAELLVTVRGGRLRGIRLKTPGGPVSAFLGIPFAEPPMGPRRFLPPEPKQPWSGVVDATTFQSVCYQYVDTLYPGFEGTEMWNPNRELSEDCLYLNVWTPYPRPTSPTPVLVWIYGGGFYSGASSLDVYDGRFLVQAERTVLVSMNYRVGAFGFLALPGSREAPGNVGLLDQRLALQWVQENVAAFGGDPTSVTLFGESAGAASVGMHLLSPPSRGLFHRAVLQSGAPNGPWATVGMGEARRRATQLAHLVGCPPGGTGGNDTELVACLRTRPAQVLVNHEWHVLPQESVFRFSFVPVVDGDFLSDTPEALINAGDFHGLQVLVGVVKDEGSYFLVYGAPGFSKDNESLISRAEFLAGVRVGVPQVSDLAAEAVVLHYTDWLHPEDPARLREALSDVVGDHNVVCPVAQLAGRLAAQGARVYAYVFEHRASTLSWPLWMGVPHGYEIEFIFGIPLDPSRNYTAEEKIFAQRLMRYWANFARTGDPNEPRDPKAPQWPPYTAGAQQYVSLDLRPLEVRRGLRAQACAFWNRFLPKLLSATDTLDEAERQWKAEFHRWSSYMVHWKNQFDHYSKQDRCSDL
smiles,measurement,setting,value
Cc1ccc(-c2ccccc2)cc1,Potency,[1],inactive
same,Potency,[2],inactive
same,Potency,[3],inactive
same,Potency,[4],inactive
O=Cc1ccc(F)c(Br)c1,Potency,[1],inactive
same,Potency,[2],inactive
same,Potency,[3],inactive
same,Potency,[4],inactive
O=C1CCCC(=O)C1,Potency,[1],inactive
same,Potency,[2],inactive
same,Potency,[3],inactive
same,Potency,[4],inactive
Clc1nc2ccccc2nc1Cl,Potency,[1],inactive
same,Potency,[2],inactive
same,Potency,[3],inactive
same,Potency,[4],inactive
CCOc1ccc(O)cc1,Potency,[1],inactive
same,Potency,[2],inactive
same,Potency,[3],inactive
same,Potency,[4],inactive
CC(=O)OCC(C)OC(C)=O (stereo not given),Potency,[1],inactive
same,Potency,[2],inactive
same,Potency,[3],inactive
same,Potency,[4],inactive
Nc1cccc(S(=O)(=O)O)c1,Potency,[1],inactive
same,Potency,[2],inactive
same,Potency,[3],inactive
same,Potency,[4],inactive
CCc1cc(C2=C(C(=O)O)N(c3ccccc3C(F)(F)F)S(=O)(=O)c3ccccc32)cc2c1OCO2,Potency,[1],inactive
same,Potency,[2],inactive
same,Potency,[3],inactive
same,Potency,[4],inactive
CCOc1ccccc1O[C@H](c1ccccc1)[C@H]1CNCCO1,outcome,[1],inactive
same,outcome,[2],inactive
same,outcome,[3],inactive
same,outcome,[4],inactive
OCc1ccccn1,Potency,[1],inactive
same,Potency,[2],inactive
same,Potency,[3],inactive
same,Potency,[4],inactive
COc1ccnc(CS(=O)c2nc3cc(OC(F)F)ccc3[nH]2)c1OC (stereo not given),Potency,[1],inactive
same,Potency,[2],inactive
same,Potency,[3],inactive
same,Potency,[4],inactive
CCCCCCCCCCCCCCCCN(C)C,"activity, negative = inhibition",[1],-4.82% [at 10.5 µM] (inactive)
same,"activity change, negative = inhibition",[2],-0.395% [at 10.5 µM] (inactive)
same,"activity change, negative = inhibition",[3],-5.81% [at 10.5 µM] (inactive)
same,"activity change, negative = inhibition",[4],-0.307% [at 10.5 µM] (inactive)
CCCCCCCCCCCCCCCCCC(=O)OCCCCCCCCCCCCCC(C)C,Potency,[1],inactive
same,Potency,[2],inactive
same,Potency,[3],inactive
same,Potency,[4],inactive
O=C(O)c1cccc(Cl)n1,Potency,[1],inactive
same,Potency,[2],inactive
same,Potency,[3],inactive
same,Potency,[4],inactive
Cc1cc(C(C)(C)C)cc(C)c1CC1=NCCN1,Potency,[1],inactive
same,Potency,[2],inactive
same,Potency,[3],inactive
same,Potency,[4],inactive
c1ccc2occc2c1,Potency,[1],inactive
same,Potency,[2],inactive
same,Potency,[3],inactive
same,Potency,[4],inactive
CCN(CC)c1cccc(C)c1,Potency,[1],inactive
same,Potency,[2],inactive
same,Potency,[3],inactive
same,Potency,[4],inactive
O=[N+]([O-])c1ccc(Nc2ccc(Nc3ccccc3)c(S(=O)(=O)O)c2)c([N+](=O)[O-])c1,Potency,[1],inactive
same,Potency,[2],inactive
same,Potency,[3],inactive
same,Potency,[4],inactive
C#CCOC(=O)[C@@H](C)Oc1ccc(Oc2ncc(Cl)cc2F)cc1,Potency,[1],inactive
same,Potency,[2],inactive
same,Potency,[3],inactive
same,Potency,[4],inactive
Cc1occc(=O)c1OC(=O)C(C)C,Potency,[1],inactive
same,Potency,[2],inactive
same,Potency,[3],inactive
same,Potency,[4],inactive
O=C1CCCCCCCCCCC(=O)OCCO1,Potency,[1],inactive
same,Potency,[2],inactive
same,Potency,[3],inactive
same,Potency,[4],inactive
CCCCCCCCCCCCCCC1CO1 (stereo not given),Potency,[1],inactive
same,Potency,[2],inactive
same,Potency,[3],inactive
same,Potency,[4],inactive
Nc1ccc2ccccc2c1S(=O)(=O)O,Potency,[1],inactive
same,Potency,[2],inactive
same,Potency,[3],inactive
same,Potency,[4],inactive
CC(C)=CCC/C(C)=C/CC/C(C)=C/CCC(=O)OC/C=C(\C)CCC=C(C)C,Potency,[1],inactive
same,Potency,[2],inactive
same,Potency,[3],inactive
same,Potency,[4],inactive
O=C1CCCCCO1,Potency,[1],inactive
same,Potency,[2],inactive
same,Potency,[3],inactive
same,Potency,[4],inactive
COC(=O)[C@]1(C)CCC[C@@]2(C)[C@H]1CC=C1C=C(C(C)C)CC[C@@H]12,Potency,[1],inactive
same,Potency,[2],inactive
same,Potency,[3],inactive
same,Potency,[4],inactive
N=C(N=C(N)N)N1CCOCC1,Potency,[1],inactive
same,Potency,[2],inactive
same,Potency,[3],inactive
same,Potency,[4],inactive
C=CC1CO1 (stereo not given),Potency,[1],inactive
same,Potency,[2],inactive
same,Potency,[3],inactive
same,Potency,[4],inactive
CCCCOc1ccc(C(=O)CCN2CCCCC2)cc1,Potency,[1],12.3 µM (active)
same,Potency,[2],27.5 µM (active)
same,Potency,[3],12.3 µM (active)
same,Potency,[4],inactive
CC(C)=CCC/C(C)=C\C#N,Potency,[1],inactive
same,Potency,[2],inactive
same,Potency,[3],inactive
same,Potency,[4],inactive
Cc1ccc(CO)cc1,Potency,[1],inactive
same,Potency,[2],inactive
same,Potency,[3],inactive
same,Potency,[4],inactive
O=C(O)c1c2ccccc2cc2ccccc12,Potency,[1],inactive
same,Potency,[2],inactive
same,Potency,[3],inactive
same,Potency,[4],inactive
COc1ccc(OC(=O)N(CC(=O)O)Cc2ccc(OCCc3nc(-c4ccccc4)oc3C)cc2)cc1,Potency,[1],inactive
same,Potency,[2],inactive
same,Potency,[3],inactive
same,Potency,[4],inactive
CC(C)c1ccc2c(c1)CC[C@H]1[C@](C)(CN)CCC[C@]21C,Potency,[1],inactive
same,Potency,[2],inactive
same,Potency,[3],inactive
same,Potency,[4],inactive
OCCCCCCO,Potency,[1],inactive
same,Potency,[2],inactive
same,Potency,[3],inactive
same,Potency,[4],inactive
CCC(O)CO (stereo not given),Potency,[1],inactive
same,Potency,[2],inactive
same,Potency,[3],inactive
same,Potency,[4],inactive
N=C(N)S(=O)O,Potency,[1],inactive
same,Potency,[2],inactive
same,Potency,[3],inactive
same,Potency,[4],inactive
COC(=O)/C=C/C(C)=C\C=C\C(C)=C\C=C\C=C(C)\C=C\C=C(C)\C=C\C(=O)O,Potency,[1],inactive
same,Potency,[2],inactive
same,Potency,[3],inactive
same,Potency,[4],inactive
NC(=O)Nc1ccc(Cl)cc1,Potency,[1],inactive
same,Potency,[2],inactive
same,Potency,[3],inactive
same,Potency,[4],inactive
NS(=O)(=O)c1cc(C(=O)NN2C[C@H]3[C@H]4CCC(C4)[C@H]3C2)ccc1Cl,Potency,[1],inactive
same,Potency,[2],inactive
same,Potency,[3],inactive
same,Potency,[4],inactive

# — PubChem BioAssay (Tox21)
